This note sets out measurements from PubChem BioAssay (NCI).

Each structure is given as a SMILES string. Compounds without any hit were thinned out: in the full panel of roughly 83,000, 20% have a hit.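 Step 1: grow cells in 96-well plates. Step 2: add test compound at a single concentration. Step 3: incubate 48 h. Step 4: record percent growth.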 A number with no mark means an inactive call. Calls of active or inactive are those of the source. The calls were made as follows: active = growth percent below 10; inactive = the rest.

One assay deals with U251 CNS. The assay can be described thus: NCI-60 one-dose screen, 48 h (100 = growth as untreated, 0 = no growth, -100 = all killed). Conditions: 10 µM unless noted.
For the compound `c1ccc(Cn2cnc3ccc(-c4nc(-c5ccc6c(c5)ncn6C5CCCCC5)cn5ccnc45)cc32)cc1`, the growth is -22.8% (active).
For the compound `N/C(=N\C(N)=N\c1nc2ccccc2s1)c1cccc(Cl)c1`, the growth was 48.3%.
Same read-out and setting: the value for `O=C(Cc1ccccc1)NNc1nc(Cl)nc(N2CCN(C(c3ccccc3)c3ccccc3)CC2)n1` was 99.9%; that for `CCN(CC)c1ccc(C(=O)c2ccccc2)cc1` was 87.2%.
Still for that read-out and setting: the value for `O=C(Nc1ncc(Cc2cc(Cl)ccc2Cl)s1)c1cccs1` was 51.8%.
Same read-out and setting: then `COc1cc(C2C3CC4CCCC[C@H]4N3[C@@]3(C(=O)Nc4cc(Cl)ccc43)C2C(=O)c2nc3ccccc3[nH]2)cc(OC)c1OC` (some centres undefined), with 56.7%; and `CC(=O)[C@@H]1CC[C@]2(C(N)=O)CC[C@]3(C)[C@H](CC[C@@H]4[C@@]5(C)CCCNC(C)(C)[C@@H]5CC[C@]43C)[C@@H]12`, with 81.7%.
As to `Cc1cccc(C)c1N=c1oc2ccc(Cl)cc2nc1-c1ccccc1O`, the growth was 94.4%.
Same read-out and setting: then `O=S(=O)(NCCCNc1nccc(-c2c(-c3cccc(O)c3)nc3occn23)n1)c1ccc(Cl)cc1`, with 102%; and `N#C/C(=C\c1ccc([N+](=O)[O-])s1)c1nc2cc(Br)ccc2s1`, with -20.5% (active); and `Oc1ccc(C(c2ccc(O)cc2)c2ccc(Br)cn2)cc1`, with 86.9%.
Still for that read-out and setting: the value for `Cc1nc2sccn2c1-c1cn2ccsc2n1` was 90.8%; that for `CCOC(=O)/C(C#N)=C1/NNC(=Nc2cccnc2)S1` was 94.1%.
Take `O=S(=O)(NCCCNc1nccc(-c2c(-c3cccc(F)c3)nc3sccn23)n1)c1cccc2ccccc12`: the growth was 59.1%.
On the same count and under the same terms, then `CCCNC(=O)Oc1ccc(/C(=C(\C)c2ccccc2)c2ccc(OCCCN(C)C)cc2)cc1`, with 68.8%; and `O=C(CSc1nc2sc3c(c2c(=O)n1-c1ccc(Cl)cc1)CCCC3)Nc1nc(-c2cccc(Br)c2)cs1`, with 78.8%; and `O=C1c2ccc3c4c(ccc(c24)C(=O)N1CCCNCc1ccccc1F)C(=O)N(CCCNCc1ccccc1F)C3=O`, with -85.6% (active).
As for `CCN(CC)c1ccc(/C=N/NC(=O)CSc2nc3ccccc3c(=O)n2CCc2ccc(S(N)(=O)=O)cc2)c(O)c1`, the growth was 31.7%.
On to `CCCCCN1C=C/C(=C\C(=O)N(C)c2ccc(Oc3ccccc3)cc2)c2ccccc21`, for which the growth was 80.1%.
On the same count and under the same terms, the value for `C/C=C(\C)C(=O)NC1=CC[C@@]2(C)C(=CCC3C2CC[C@@]2(C)C3CC[C@@H]2C(C)N(C)C)C1=O` (some centres undefined) was 36.3%.
Take `C[C@H]1[C@H](C)CC[C@]2(C(=O)NCC#CCN3CCN(C)CC3)CC[C@]3(C)C(=CC[C@@H]4[C@@]5(C)Cc6c([nH]c7ccccc67)C(C)(C)[C@@H]5CC[C@]43C)[C@H]12`: the growth was 64.3%.
For `CCOC(=O)c1cc(C(=O)c2ccc(Br)cc2)n2ccc(/C=C/c3cc[n+](CC(=O)c4ccc(OC)cc4)cc3)cc12`, the growth is 101%.
In the case of `NC(=NCCCOc1ccc(F)cc1)Nc1ccc(I)cc1`, the growth was 78.6%.
Still for that read-out and setting: the value for `O=C(/C=C(/C=C/c1coc2ccccc12)OB(F)F)/C=C/c1coc2ccccc12` was 84.6%.
The same measure, in the same setting: the value for `COc1cc(NC(=O)CSc2nc3ccc(C)cc3c(=O)n2Cc2ccccc2)cc(OC)c1OC` was 57.6%; that for `Oc1ccc(C2c3ccccc3Oc3ccccc32)c2cccnc12` was 10.8%.
`Cc1ccc(C(=O)/C(=C\c2ccc([N+](=O)[O-])cc2)S(=O)Cc2ccc(F)cc2)cc1` (centres undefined): the growth is -7.84% (active).
`COc1cc2oc(-c3cccc(C(=O)Nc4ccccc4)c3)cc(=O)c2c(O)c1OC`: the growth is 36.9%.
For `COc1ccc(C(=O)/C=C/c2cc3ccccc3n3nnnc23)cc1`, the growth was 101%.
Same read-out and setting: then `Cc1nc2sccn2c1-c1nc2sccn2c1/C=C1/C(=O)Nc2ccccc21`, with 24.6%; and `COc1cc2c(c(OC)c1OC)CCC(c1cccc(NC(=O)c3cccc(Br)c3)c1)O2` (centres undefined), with 93.5%; and `CCCCCN1C=C/C(=C\C(=O)N(C)c2ccccc2Br)c2ccccc21`, with 87.7%.
As to `COc1ccc(C(=O)c2cc(OC)c(OC)c(OC)c2)cc1O`, the growth is 20.5%.
Take `CC(C)(C)c1cc(C=O)cc(C(C)(C)C)c1O`: the growth was 96.3%.
Same read-out and setting: the value for `CCOC(=O)c1nc2c3ccccc3ccn2c1C(=O)OCC` was 105%.
Regarding `CC(C)=CCC[C@](C)(O)[C@H]1CC[C@]2(C)[C@@H]1CC[C@@H]1[C@@]3(C)C/C(=C/c4ccccc4)C(=O)C(C)(C)[C@@H]3CC[C@]12C`, the growth was 85.8%.
As to `C=C(C)[C@@H]1CC[C@]2(C(=O)N3CCN(C)CC3)CC[C@]3(C)[C@H](CC[C@@H]4[C@@]5(C)CC[C@H](O)C(C)(C)[C@@H]5CC[C@]43C)[C@@H]12`, the growth was -84.8% (active).

A further assay relates to PC-3 prostate. The description is as above. Conditions: 10 µM unless noted.
For `c1ccc(Cn2cnc3ccc(-c4nc(-c5ccc6c(c5)ncn6C5CCCCC5)cn5ccnc45)cc32)cc1`, the growth was -39.5% (active).
Still for that read-out and setting: the value for `N/C(=N\C(N)=N\c1nc2ccccc2s1)c1cccc(Cl)c1` was 45%.
In the case of `O=C(Cc1ccccc1)NNc1nc(Cl)nc(N2CCN(C(c3ccccc3)c3ccccc3)CC2)n1`, the growth was 81.5%.
`CCN(CC)c1ccc(C(=O)c2ccccc2)cc1`: the growth is 97.9%.
Turning to `O=C(Nc1ncc(Cc2cc(Cl)ccc2Cl)s1)c1cccs1`, the growth is 53.4%.
On the same count and under the same terms, then `COc1cc(C2C3CC4CCCC[C@H]4N3[C@@]3(C(=O)Nc4cc(Cl)ccc43)C2C(=O)c2nc3ccccc3[nH]2)cc(OC)c1OC` (some centres undefined), with 43.7%; and `CC(=O)[C@@H]1CC[C@]2(C(N)=O)CC[C@]3(C)[C@H](CC[C@@H]4[C@@]5(C)CCCNC(C)(C)[C@@H]5CC[C@]43C)[C@@H]12`, with 65.5%.
On the same count and under the same terms, then `Cc1cccc(C)c1N=c1oc2ccc(Cl)cc2nc1-c1ccccc1O`, with 88.6%; and `O=S(=O)(NCCCNc1nccc(-c2c(-c3cccc(O)c3)nc3occn23)n1)c1ccc(Cl)cc1`, with 82.7%.
The same measure, in the same setting: then `N#C/C(=C\c1ccc([N+](=O)[O-])s1)c1nc2cc(Br)ccc2s1`, with -49% (active); and `Oc1ccc(C(c2ccc(O)cc2)c2ccc(Br)cn2)cc1`, with -17.1% (active); and `Cc1nc2sccn2c1-c1cn2ccsc2n1`, with 94.6%.
As for `CCOC(=O)/C(C#N)=C1/NNC(=Nc2cccnc2)S1`, the growth is 88.6%.
Still for that read-out and setting: then `O=S(=O)(NCCCNc1nccc(-c2c(-c3cccc(F)c3)nc3sccn23)n1)c1cccc2ccccc12`, with 41.2%; and `CCCNC(=O)Oc1ccc(/C(=C(\C)c2ccccc2)c2ccc(OCCCN(C)C)cc2)cc1`, with 71.7%.
For the compound `O=C(CSc1nc2sc3c(c2c(=O)n1-c1ccc(Cl)cc1)CCCC3)Nc1nc(-c2cccc(Br)c2)cs1`, the growth was 57.5%.
On the same count and under the same terms, then `O=C1c2ccc3c4c(ccc(c24)C(=O)N1CCCNCc1ccccc1F)C(=O)N(CCCNCc1ccccc1F)C3=O`, with -59.1% (active); and `CCN(CC)c1ccc(/C=N/NC(=O)CSc2nc3ccccc3c(=O)n2CCc2ccc(S(N)(=O)=O)cc2)c(O)c1`, with 45%; and `CCCCCN1C=C/C(=C\C(=O)N(C)c2ccc(Oc3ccccc3)cc2)c2ccccc21`, with 77.6%.
The same measure, in the same setting: the value for `C/C=C(\C)C(=O)NC1=CC[C@@]2(C)C(=CCC3C2CC[C@@]2(C)C3CC[C@@H]2C(C)N(C)C)C1=O` (some centres undefined) was 26.2%; that for `C[C@H]1[C@H](C)CC[C@]2(C(=O)NCC#CCN3CCN(C)CC3)CC[C@]3(C)C(=CC[C@@H]4[C@@]5(C)Cc6c([nH]c7ccccc67)C(C)(C)[C@@H]5CC[C@]43C)[C@H]12` was 69.8%.
On to `CCOC(=O)c1cc(C(=O)c2ccc(Br)cc2)n2ccc(/C=C/c3cc[n+](CC(=O)c4ccc(OC)cc4)cc3)cc12`, for which the growth was 83.8%.
Still for that read-out and setting: then `NC(=NCCCOc1ccc(F)cc1)Nc1ccc(I)cc1`, with 59.1%; and `O=C(/C=C(/C=C/c1coc2ccccc12)OB(F)F)/C=C/c1coc2ccccc12`, with 86.2%.
Still for that read-out and setting: the value for `COc1cc(NC(=O)CSc2nc3ccc(C)cc3c(=O)n2Cc2ccccc2)cc(OC)c1OC` was 74.1%.
The same measure, in the same setting: then `Oc1ccc(C2c3ccccc3Oc3ccccc32)c2cccnc12`, with 34.2%; and `Cc1ccc(C(=O)/C(=C\c2ccc([N+](=O)[O-])cc2)S(=O)Cc2ccc(F)cc2)cc1` (centres undefined), with -0.882% (active).
Consider `COc1cc2oc(-c3cccc(C(=O)Nc4ccccc4)c3)cc(=O)c2c(O)c1OC`, for which the growth is 71%.
With `COc1ccc(C(=O)/C=C/c2cc3ccccc3n3nnnc23)cc1`, the growth was 103%.
On to `Cc1nc2sccn2c1-c1nc2sccn2c1/C=C1/C(=O)Nc2ccccc21`, for which the growth was 28.7%.
Same read-out and setting: then `COc1cc2c(c(OC)c1OC)CCC(c1cccc(NC(=O)c3cccc(Br)c3)c1)O2` (centres undefined), with 76.1%; and `CCCCCN1C=C/C(=C\C(=O)N(C)c2ccccc2Br)c2ccccc21`, with 92.1%; and `COc1ccc(C(=O)c2cc(OC)c(OC)c(OC)c2)cc1O`, with 20.4%.
On to `CC(C)(C)c1cc(C=O)cc(C(C)(C)C)c1O`, for which the growth is 87.6%.
On the same count and under the same terms, the value for `CCOC(=O)c1nc2c3ccccc3ccn2c1C(=O)OCC` was 110%.
Still for that read-out and setting: the value for `CC(C)=CCC[C@](C)(O)[C@H]1CC[C@]2(C)[C@@H]1CC[C@@H]1[C@@]3(C)C/C(=C/c4ccccc4)C(=O)C(C)(C)[C@@H]3CC[C@]12C` was 79.6%; that for `C=C(C)[C@@H]1CC[C@]2(C(=O)N3CCN(C)CC3)CC[C@]3(C)[C@H](CC[C@@H]4[C@@]5(C)CC[C@H](O)C(C)(C)[C@@H]5CC[C@]43C)[C@@H]12` was -70.7% (active).
